According to paper PMC5540273 (PLoS ONE, 2017):

Tests used:
Details in all cases: concentration: 1 μM, replicates: in singlicate; n = 1
[1] = tested on: PRP4
[2] = tested on: T1, PYK2
T1 construct: gene PTK2B

[3] = tested on: QSK
[4] = tested on: RAF1
[5] = tested on: RET
[6] = tested on: RIOK1
[7] = tested on: RIOK2
[8] = tested on: RIOK3
[9] = tested on: RIPK1
[10] = tested on: RIPK2
[11] = tested on: RIPK4
[12] = tested on: RIPK5
[13] = tested on: ROCK1
[14] = tested on: ROCK2
[15] = tested on: ROS1
[16] = tested on: RPS6KA4(Kin.Dom.1-N-terminal)
[17] = tested on: RPS6KA4(Kin.Dom.2-C-terminal)
[18] = tested on: RPS6KA5(Kin.Dom.1-N-terminal)
[19] = tested on: RPS6KA5(Kin.Dom.2-C-terminal)
[20] = tested on: T2, RSK1(Kin.Dom.1-N-terminal)
T2 construct: gene RPS6KA1
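Note: KINOMEscan kinase panel screen.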

| SMILES | %Inh [1] [%] | %Inh [2] [%] | %Inh [3] [%] | %Inh [4] [%] | %Inh [5] [%] | %Inh [6] [%] | %Inh [7] [%] | %Inh [8] [%] | %Inh [9] [%] | %Inh [10] [%] | %Inh [11] [%] | %Inh [12] [%] | %Inh [13] [%] | %Inh [14] [%] | %Inh [15] [%] | %Inh [16] [%] | %Inh [17] [%] | %Inh [18] [%] | %Inh [19] [%] | %Inh [20] [%] |
| --- | --- | --- | --- | --- | --- | --- | --- | --- | --- | --- | --- | --- | --- | --- | --- | --- | --- | --- | --- | --- |
| Nc1ncnc2occ(-c3ccc4c(c3)CCN4C(=O)Cc3cc(F)ccc3F)c12 [GSK2645446] | 25 | 0 | 0 | 0 | 10 | 37 | 0 | 0 | 98.6 | 0 | 0 | 12 | 12 | 11 | 2 | 14 | 0 | 2 | 1 | 0 |
| O=C(Nc1n[nH]c2nc(-c3cccs3)c(Br)cc12)C1CCCC1 [SB-743341] | 15 | 0 | 4 | 6 | 16 | 24 | 7 | 11 | 25 | 3 | 0 | 34 | 0 | 0 | 21 | 4 | 25 | 4 | 7 | 0 |
| CC(=O)c1c(C)c2cnc(Nc3ccn(C)n3)nc2n(C2CCCC2)c1=O | 0 | 0 | 0 | 0 | 5 | 0 | 24 | 0 | 2 | 0 | 0 | 0 | 0 | 0 | 4 | 0 | 0 | 0 | 3 | 0 |
| COc1cc2ncnc(Nc3cccc(Br)c3)c2cc1OC.Cl [GI230329] | 37 | 12 | 11 | 0 | 47 | 29 | 0 |  | 2 | 38 | 5 | 8 | 37 | 33 | 28 | 8 | 0 | 0 | 2 | 0 |
| Cc1ccc(-c2nc(Nc3ccncc3)c3ccccc3n2)s1 [GSK189015] | 0 | 0 | 6 | 12 | 13 | 45 | 26 | 23 | 0 | 10 | 20 | 6 | 0 | 0 | 0 | 18 | 0 | 23 | 0 | 0 |
| Cc1ccccc1-c1cc(-c2c[nH]nc2-c2ccccn2)ccn1 [GW680061] | 27 | 0 | 0 | 15 | 0 | 20 | 19 | 0 | 0 | 2 | 0 | 0 | 0 | 3 | 0 | 5 | 0 | 4 | 0 | 5 |
| CSc1ccc(-c2nc3n(c2-c2ccncc2)CCC3)cc1 [SKF-105561] | 1 | 0 | 31 | 0 | 0 | 0 | 0 | 5 | 0 | 74 | 13 | 17 | 23 | 0 | 6 | 6 | 10 | 5 | 0 | 0 |
| CNC(=O)c1ccc(C)c(-n2c(C)cc(OCc3ccc(F)cc3F)c(Br)c2=O)c1 | 0 | 0 | 0 | 0 | 0 | 0 | 0 | 0 | 0 | 0 | 0 | 0 | 0 | 0 | 15 | 67 | 0 | 0 | 0 | 0 |
| Cc1c(Cn2c(C)c(C)n3c(=O)cc(N4CCOCC4)nc23)cccc1C(F)(F)F [GSK2328680] | 23 | 10 | 6 | 13 | 4 | 11 | 11 | 0 | 17 | 11 | 0 | 67 | 11 | 10 | 19 | 1 | 0 | 16 | 0 | 0 |
| CC(C)c1cc(-c2ccc3c(N)n[nH]c3c2)nc(N)n1 [GSK2250882] | 4 | 28 | 4 | 0 | 0 | 86 | 14 | 82 | 0 | 0 | 4 | 0 | 28 | 20 | 23 | 13 | 3 | 0 | 25 | 14 |
| c1ccc(-c2ccnc3[nH]ccc23)cc1 [SB-693578] | 44 | 5 | 15 | 41 | 0 | 14 | 27 | 0 | 0 | 18 | 28 | 7 | 90 | 88 | 0 | 0 | 8 | 5 | 26 | 28 |
| COc1ccc(-c2coc3ccc(-c4nnc(C)o4)cc23)cc1 | 17 | 0 | 0 | 11 | 0 | 0 | 15 | 0 | 0 | 3 | 0 | 0 | 0 | 0 | 0 | 13 | 0 | 4 | 4 | 0 |
| COC(=O)C(Cc1ccccc1)NC(=O)NC1CCN(c2ccnc(Nc3ccc(F)cc3)n2)C1 (centres unmarked) [GSK1379714] | 33 | 28 | 0 | 13 | 21 | 24 | 0 | 34 | 18 | 3 | 0 | 15 | 9 | 20 | 24 | 14 | 0 | 1 | 18 | 6 |
| CC(C)c1ccc(O)cc1Nc1ccnc2ccc(C(F)(F)F)cc12 [GW482059] | 14 | 0 | 0 | 0 | 38 | 29 | 5 | 0 | 3 | 81 | 0 | 0 | 86 | 26 | 0 | 11 | 0 | 23 | 0 | 0 |
| O=C(Nc1n[nH]c2cc(-c3ccsc3)ccc12)C1CC1 [SB-732932] | 15 | 11 | 26 | 0 | 0 | 83 | 16 | 0 | 56 | 0 | 35 | 8 | 7 | 0 | 0 | 12 | 17 | 0 | 13 | 26 |
| CS(=O)(=O)CCNCc1nc(-c2ccc3ncnc(Nc4ccc5c(cnn5Cc5ccccc5)c4)c3c2)cs1.Cl.Cl [GW569716] | 49 | 0 | 9 | 13 | 0 | 22 | 0 | 0 | 0 | 88 | 3 | 0 | 47 | 33 | 0 | 23 | 0 | 9 | 7 | 8 |

| SMILES | %Inh [1] [%] | %Inh [2] [%] | %Inh [3] [%] | %Inh [4] [%] | %Inh [5] [%] | %Inh [6] [%] | %Inh [7] [%] | %Inh [8] [%] | %Inh [9] [%] | %Inh [10] [%] | %Inh [11] [%] | %Inh [12] [%] | %Inh [13] [%] | %Inh [14] [%] | %Inh [15] [%] | %Inh [16] [%] | %Inh [17] [%] | %Inh [18] [%] | %Inh [19] [%] | %Inh [20] [%] |
| --- | --- | --- | --- | --- | --- | --- | --- | --- | --- | --- | --- | --- | --- | --- | --- | --- | --- | --- | --- | --- |
| CNc1nc(-c2ccc3c(N)n[nH]c3c2)cc(N2C[C@@H](C(=O)Nc3ccccc3)CC[C@H]2C)n1 [GSK2298859] | 11 | 0 | 18 | 4 | 4 | 57 | 0 | 38 | 1 | 0 | 0 | 0 |  | 61 | 36 | 22 | 0 | 29 | 50 | 0 |
| CNCc1ccc2nc(NC(=O)c3ccc(C(C)(C)C)cc3)cn2c1 | 36 | 7 | 12 | 11 | 14 | 20 | 86 | 25 | 2 | 2 | 14 | 11 | 5 | 13 | 9 | 9 | 9 | 0 | 0 | 0 |
| CCCCc1nn2ncccc2c1-c1ccnc(NC2CC2)n1 [GW684374] | 26 | 0 | 0 | 2 | 0 | 39 | 13 | 24 | 0 | 2 | 7 | 5 | 0 | 0 | 8 | 0 | 0 | 0 | 11 | 7 |
| CN1c2ccc(-c3ccc(C(N)=O)cc3)cc2-c2[nH]ncc2S1(=O)=O | 12 | 0 | 14 | 11 | 1 | 33 | 0 | 29 | 0 | 0 | 0 | 0 | 0 | 11 | 0 | 17 | 26 | 0 | 0 | 0 |
| O=C(Nc1n[nH]c2nc(-c3cccs3)c(Br)cc12)C1CC1 [SB-735297] | 8 | 16 | 8 | 0 | 0 | 7 | 11 | 0 | 8 | 95.4 | 7 | 3 | 0 | 0 | 6 | 0 | 8 | 10 | 4 | 14 |
| Cn1cncc1-c1cc2c(Nc3ccc(OCc4ccccc4)cc3)ncnc2cn1 [GW281179] | 23 | 9 | 0 | 34 | 5 | 27 | 11 | 6 | 0 | 92.1 | 8 | 0 | 82 | 74 | 13 | 9 | 0 | 11 | 0 | 30 |
| CCn1c(-c2ccccc2)nc2cnccc21 [SB-733416] | 7 | 20 | 9 | 3 | 23 | 45 | 0 | 0 | 0 | 6 | 41 | 5 | 9 | 0 | 7 | 0 | 0 | 3 | 0 | 0 |
| CS(=O)(=O)CCNCc1nc(-c2ccc3ncnc(Nc4ccc(OCc5ccccc5)c(Cl)c4)c3c2)cs1.Cl [GW582764] | 51 | 1 | 0 | 13 | 0 | 0 | 0 | 0 | 0 | 68 | 1 | 0 | 45 | 38 | 0 | 17 | 0 | 3 | 0 | 25 |
| COc1ccc(Nc2nccc(N3CCC(NC(=O)C(C)c4ccc(Cl)cc4)CC3)n2)cc1 (centres unmarked) [GSK1379812] | 18 | 0 | 0 | 60 | 38 | 24 | 0 | 31 | 22 | 10 | 0 | 0 | 15 | 16 | 40 | 19 | 0 | 3 | 42 | 2 |
| COC(=O)c1cccc(NC(=O)NC2CCN(c3ccnc(Nc4ccc(F)cc4)n3)C2)c1 (centres unmarked) [GSK1379725] | 41 | 0 | 6 | 4 | 5 | 10 | 0 | 0 | 0 | 0 | 18 | 0 | 0 | 0 | 0 | 0 | 0 | 0 | 16 | 8 |
| CC[C@@H]1CO[C@H](C(=O)Nc2ccccc2)CN1c1cc(-c2ccc3c(N)n[nH]c3c2)nc(NC)n1 [GSK2376236] | 11 | 0 | 0 | 4 | 11 | 48 | 4 | 40 | 0 | 9 | 0 | 8 |  | 52 | 24 | 10 | 0 | 28 | 23 | 7 |
| COC(=O)C(NC(=O)NC1CCN(c2ccnc(Nc3ccc(F)cc3)n2)C1)c1ccccc1 (centres unmarked) [GSK1379712] | 33 | 0 | 6 | 0 | 2 | 13 | 0 | 3 | 20 | 20 | 13 | 22 | 31 | 37 | 12 | 0 | 0 | 0 | 22 | 22 |
| Cc1ccc(NC(=O)Nc2ccc(Cl)c(C(F)(F)F)c2)cc1-c1ccc(C(=O)Nc2ccncc2)cc1 [GSK1398470] | 1 | 4 | 9 | 90 | 28 | 30 | 12 | 13 | 17 | 0 | 0 | 0 | 0 | 0 | 14 | 0 | 0 | 17 | 0 | 2 |
| NS(=O)(=O)c1cccc(N/C=C2\C(=O)Nc3ccc(S(=O)(=O)Cc4c(Cl)cccc4Cl)cc32)c1 [GSK398099] | 19 | 19 | 11 | 15 | 0 | 19 | 0 | 19 | 0 | 12 | 14 | 0 | 0 | 2 | 0 | 2 | 0 | 0 | 0 | 11 |
| O=C1NC(=O)C(c2ccc(Cl)cc2)=C1Nc1ccc(O)cc1 [SB-340867] | 8 | 18 | 0 | 46 | 0 | 0 | 0 | 0 | 0 | 0 | 0 | 0 | 0 | 0 | 0 | 0 | 0 | 0 | 0 | 9 |
